CYP2C19 inhib: blocks human cytochrome P450 2C19; P33261; CYP2C19 Supersomes, luciferin-H EGE luminescence, 30 min; inhibition, % at 5 µM; actives 21% (n = 96,000); AID 778;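 active = CYP2C19 inhibition above a set limit at 5 µM in the primary screen, cut at about 50% in these data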;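 also: plate controls were negative control wells for no effect and 2.5 mM tranylcypromine positive control for full effect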
CYP2C9 activ: increases human cytochrome P450 2C9 activity; P11712; actives 1.4% (n = 96,000); AID 1024; activation factor at 5 µM; recombinant CYP2C9, luciferin-H conversion, luminescence; hits give high values; factor 1 = untreated enzyme, 0 = blocked;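 active = activation factor of 2 or more for CYP2C9 at a 5 µM dose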;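 also: 0 = sulfaphenazole-blocked wells and 1 = vehicle-only wells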
Target sequence (P11712 whole entry, looked up): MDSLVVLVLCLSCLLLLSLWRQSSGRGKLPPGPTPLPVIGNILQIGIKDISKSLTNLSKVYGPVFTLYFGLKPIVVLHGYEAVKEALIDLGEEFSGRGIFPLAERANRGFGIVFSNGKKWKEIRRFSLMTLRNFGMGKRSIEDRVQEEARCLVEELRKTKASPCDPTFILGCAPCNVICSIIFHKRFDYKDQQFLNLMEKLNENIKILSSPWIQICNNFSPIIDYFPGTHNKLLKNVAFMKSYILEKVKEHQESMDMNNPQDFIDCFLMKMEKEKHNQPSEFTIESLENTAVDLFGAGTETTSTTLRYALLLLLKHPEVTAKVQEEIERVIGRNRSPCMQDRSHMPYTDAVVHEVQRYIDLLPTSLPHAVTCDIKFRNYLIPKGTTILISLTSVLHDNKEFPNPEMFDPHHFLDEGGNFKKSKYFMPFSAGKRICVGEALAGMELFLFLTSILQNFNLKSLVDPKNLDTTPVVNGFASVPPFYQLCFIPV
EphB4 ephrin blk: EphB4-ephrin-B2 interaction antagonism; EphB4 LBD / TNYL-RAW-Alexa532 peptide, fluorescence polarization; inhibition, % at 7 µM; actives 0.15% (n = 97,000); AID 720;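 active = inhibition above the screen-wide mean inhibition plus 3 SD, cut at about 15% in these data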;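 also: 0% = DMSO wells and 100% = excess unlabeled TNYL-RAW peptide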
CYP2C9 inhib: human CYP2C9 inhibition. actives 20% (n = 96,000). inhibition, % at 5 µM. CYP2C9 Supersomes, luciferin-H conversion, luminescence;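 active = blocking of liver enzyme CYP2C9 beyond about 50% at 5 µM, limit read from the data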
CYP2C19 act: increases human CYP2C19 enzyme activity; recombinant CYP2C19, luciferin-H EGE luminescence; hits give high values; 0 = fully inhibited enzyme, 1 = untreated enzyme; 96,000 tested, under 10 active; P33261; activation factor at 5 µM; AID 1025;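 active = activation factor of at least 2 at 5 µM in the primary screen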;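 also: 0 = wells with 2.5 mM tranylcypromine and 1 = vehicle-only wells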
An asterisk follows results filed as active; · = not tested or not shown. Most compounds without a hit are left out; they make up all but 27% or so of the library.

SMILES	CYP2C19 inhib	CYP2C9 activ	EphB4 ephrin blk	CYP2C9 inhib	CYP2C19 act
COc1cc(C(C[N+](=O)[O-])c2c(C)[nH]c3ccccc23)cc(OC)c1OC (stereo not drawn)	98*	0.3	-1	72*	0
CC1=C(C(=O)OCCOC(C)C)C(c2cc3c(cc2Br)OCO3)C2=C(CCCC2=O)N1 (stereo not drawn)	89*	0.8	10	23	0.1
COc1ccc(S(=O)(=O)N(C)CC(=O)NCCC2=CCCCC2)cc1C	88*	1.3	-3	-26	0.1
O=c1ccc2cc(S(=O)(=O)N3CCOCC3)ccc2o1	22	0.9	5	7	0.8
C=CCc1ccccc1OCCn1ccnc1	92*	0.1	3	85*	0.1
COc1ccccc1C/C(N)=N/OC(=O)c1ccc(C)c([N+](=O)[O-])c1	9	3.4*	-3	-244	0.9
Cc1ccc2nc(-c3ccc(NC(=O)C4CCCO4)cc3)[nH]c2c1 (stereo not drawn)	62*	0.5	3	54*	0.4
COc1ccc(Cn2c(=O)c3c(nc(NCCO)n3C)n(C)c2=O)cc1	1	1.3	·	-35	1
Cc1cc(C)nc(-n2nc(C)c3c(C(F)(F)F)cc(=O)[nH]c32)n1	4	0.4	2	65*	1
O=C(Nc1cccc(C(F)(F)F)c1)c1cc2ncc(Br)cn2n1	-5	1.1	-4	-9	1.1
COC(=O)c1ccc(Cl)c(NC(=O)CN2CCN(Cc3ccccc3)CC2)c1	28	0.9	-1	10	0.7
O=C(/C=C/c1ccc2ccccc2c1)c1ccoc1	58*	0.7	0	34	0.4
O=S(=O)(c1ccc(Cl)s1)N1CCc2ccccc2C1	67*	0.9	-6	11	0.3
Cc1cccc(OCC(=O)N(Cc2cccs2)C2CCS(=O)(=O)C2)c1 (stereo not drawn)	37	0.8	-3	16	0.6
Cc1ccc(C2=CSC3=NCCN23)c(C)c1	56*	1	-4	2	0.4
COc1ccccc1CNC(=O)c1cc2c(C)nn(Cc3ccc(F)cc3)c2s1	38	0.2	1	78*	0.6
O=C(Cc1ccccc1)N1CCc2ccccc21	82*	0.7	-4	26	0.2
COc1ccccc1CNC(=O)C1CC(c2c(Cl)cccc2Cl)=NO1 (stereo not drawn)	84*	2.2*	0	-115	0.2
CN1C(=O)C(O)(CC(=O)c2ccc3c(c2)OCO3)c2ccccc21 (stereo not drawn)	6	1.1	2	-12	0.9
CN(C)C(=O)NC1CCCCCCCCCCC1	46	1	5	2	0.5
CC(=O)Nc1ccc2[nH]c3ccccc3c2c1	73*	0.9	-4	10	0.3
CCOC(=O)C1=C(C)NC2=C(C(=O)CC(C)(C)C2)C1c1ccc(N(C)C)cc1 (stereo not drawn)	24	0.6	3	39	0.8
CC(C)n1c(NCc2cc(Cl)ccc2O)nc2ccccc21	17	0.8	2	17	0.8
CCCCCn1c(CN2CCN(CCO)CC2)nc2c1c(=O)n(C)c(=O)n2C	-2	1	-6	4	1
CCN(CC)CCOC(=O)c1cccc(Cl)c1	14	0.9	2	9	0.9
SMILES	CYP2C19 inhib	CYP2C9 activ	EphB4 ephrin blk	CYP2C9 inhib	CYP2C19 act
O=C1/C(=C\c2ccccc2)CCc2c1[nH]c1ccccc21	91*	0.7	-3	26	0.1
O=C(OCCN(CCOC(=O)c1ccncc1)S(=O)(=O)c1cccs1)c1ccncc1	99*	0	4	100*	0
CCCOc1ccc(/C(O)=C2/C(=O)C(=O)N(CCCn3ccnc3)C2c2ccco2)cc1 (stereo not drawn)	24	0.8	-4	16	0.8
C=CCOC(=O)C(C#N)c1nc2ccccc2nc1N1CCN(c2ccccc2OC)CC1 (stereo not drawn)	31	0.3	·	72*	0.7
CCOc1cc(S(=O)(=O)NCCc2ccccc2C)c(OCC)cc1-n1cnnn1	84*	0.1	-5	89*	0.2
Cn1c(C(=O)O)cc2cc(F)ccc21	5	0.9	6	9	0.9
CCOc1cc(C)c(Cl)cc1S(=O)(=O)NCc1ccco1	16	2*	-8	-103	0.8
COc1cc(NC(=O)c2ccc(COCC(F)(F)F)cc2)cc(OC)c1OC	15	1	4	2	0.9
CCCn1c(NCc2ccccn2)nc2ccccc21	·	·	1	·	·
Cc1ccccc1Oc1cccc(C(=O)/C(C#N)=C/N(C)C)c1	89*	0.2	2	79*	0.1
COCCn1nnnc1CN(CCc1ccccc1)Cc1cc2cc(OC)ccc2[nH]c1=O	·	·	0	·	·
O=C(NCC1COc2ccccc2O1)c1ccc(NC(=O)C2CCCO2)cc1 (stereo not drawn)	6	1	·	5	0.9
COCC(C)NC(=O)c1cc(-c2ccccc2OC)on1 (stereo not drawn)	-1	2.5*	-2	-149	1
Cc1ccc(C(=O)N2CCC(C(N)=O)CC2)cc1C	-1	1.3	-5	-34	1
COc1ccc(Br)cc1C(=O)Nc1cccc(-c2nnc(-c3ccco3)o2)c1	·	·	-3	·	·
CCN(CCNC(=O)c1cc(C)nn1-c1ccccc1)c1ccccc1	79*	0.8	·	16	0.2
Cc1nn(-c2ccccc2)c2sc(C(=O)N3CCCCC3)cc12	22	0.8	0	18	0.8
CCOc1ccccc1-c1nc(-c2cccc(Br)c2)no1	1	1.7	-4	-74	1
CCC(=O)N1c2ccc(S(=O)(=O)CCC(=O)NCc3ccc4c(c3)OCO4)cc2CC1C (stereo not drawn)	23	0.6	-3	42	0.8
CCCc1nc(SCC(=O)c2ccc(OC)cc2)c2c(=O)n(C)c(=O)n(C)c2n1	-10	1	·	2	1.1
Cc1ccc2[nH]c(=O)c(C(c3nnnn3C3CCCC3)N3CCCc4ccccc43)cc2c1 (stereo not drawn)	·	·	-4	·	·
CCn1c2ccccc2c2nn(C)c(=N)nc21	-5	1.1	-3	-6	1
N#CCc1c(C#N)c(N)nc(N2CCN(c3ccc(F)cc3)CC2)c1C#N	11	0.6	-2	37	0.9
O=c1[nH]c2cc3c(cc2cc1CN(Cc1ccc2c(c1)OCO2)Cc1nnnn1CC1CCCO1)OCO3 (stereo not drawn)	0	0.9	5	9	1
CCCN(CCO)Cc1cccc(Cl)c1	7	1	8	-5	0.9
CCOC(=O)N1CCN(C(=O)CCCn2c(=S)[nH]c3ccc(Br)cc3c2=O)CC1	73*	0.3	-5	69*	0.3
COc1ccc2nc(C)[nH]c(=O)c2c1	2	0.9	6	10	1
CC1(C)N=C(c2ccc(Cl)cc2Cl)C(=O)N1	80*	0.5	-1	46	0.2
CCC(=O)N1CCN(c2ccc(NC(=O)COc3ccccc3Cl)cc2)CC1	81*	0.3	1	71*	0.2
COc1cc(/C=N/NC(=O)CNC(=O)c2ccc3c(c2)OCCO3)ccc1O	·	·	-10	·	·

Compound activity deposited in PubChem by several laboratories.
